Reference: PubChem BioAssay (EPA / NIEHS)
Inconclusive results are not listed. The source made the active and inactive calls. How the source made its calls: active means hit-call score of the fitted dose curve at least 0.9, where 1 is the maximum; inconclusive means response in the unintended direction; inactive means score below 0.9. Where a SMILES comes first, the peptide text is derived from it. Bridges are numbered along the chain shown (N, C = ends). [ ]: non-standard residue; d: D form. Orn = NCCC[C@H](N)C(=O)O; Mpa = O=C(O)CCS

What was measured:
[1] = TOX21_p53_BLA_p2_viability: Viability Assessment in the Tox21 HCT-116 p53 Agonism Beta-lactamase Assay, Phase 2 (AID 2283591);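 further: actives lower the ATP signal meaning cytotoxicity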
How it was run: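 HCT-116 p53-bla cells (4000/well) rested 5 h at 37C, then received compounds in DMSO (217-fold dilution) for 16 h at 37C, 5% CO2. After the CCF4 read, CellTiter-Glo was added; ATP luminescence was read after 30 min at room temperature.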

[2] = target: Cellular tumor antigen p53 (Homo sapiens) (UniProt P04637); assay: TOX21_p53_BLA_p2_ratio: Tox21 HCT-116 p53 Agonism Beta-lactamase Assay, Ratio, Phase 2 (AID 2283592)
How it was run: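 First, HCT116 reporter cells settle for 5 h at 37C. Next, DMSO compound solutions are pinned in (217-fold dilution) and left 16 h. Finally, CCF4-AM substrate is loaded 2 h at room temperature and the 460/530 nm ratio read.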

[3] = TOX21_p53_BLA_p3_viability: Viability Assessment in the Tox21 HCT-116 p53 Agonism Beta-lactamase Assay, Phase 3 (AID 2283593);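 further: cells exposed to compound for 16 h before reading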
How it was run: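 HCT-116 cells (4000/well) rested 5 h at 37C, then got DMSO compounds by pin tool (217-fold dilution) for 16 h at 37C, 5% CO2. After the bla read, CellTiter-Glo was added and luminescence read at 30 min, room temperature.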

[4] = TOX21_p53_BLA_p4_viability: Viability Assessment in the Tox21 HCT-116 p53 Agonism Beta-lactamase Assay, Phase 4 (AID 2283597);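 further: hits lower the luminescence signal meaning cytotoxicity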
How it was run: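 4000 HCT116 cells per well; 5 h attachment; compounds from DMSO, 217-fold dilution; 16 h at 37C. Then CCF4-AM, 2 h RT, followed by CellTiter-Glo, 30 min RT, luminescence. Decrease = cytotoxicity.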

[5] = target: Cellular tumor antigen p53 (Homo sapiens) (UniProt P04637); assay: TOX21_p53_BLA_p5_ratio: Tox21 HCT-116 p53 Agonism Beta-lactamase Assay, Ratio, Phase 5 (AID 2283599)
How it was run: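 HCT-116 cells carrying a p53-inducible beta-lactamase reporter were seeded at 4000 cells/well and dosed after 5 h with compound in DMSO (217-fold dilution). After 16 h at 37C, CCF4-AM substrate was added for 2 h, and the 460/530 nm emission ratio was scored as gain-of-signal versus DMSO.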

[6] = TOX21_p53_BLA_p5_viability: Viability Assessment in the Tox21 HCT-116 p53 Agonism Beta-lactamase Assay, Phase 5 (AID 2283600)
How it was run: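 Decreased CellTiter-Glo luminescence denotes lost viability. Exposure: 16 h at 37C, 5% CO2, with compounds from DMSO stocks diluted 217-fold in wells of 4000 cells.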

[7] = target: Cellular tumor antigen p53 (Homo sapiens) (UniProt P04637); assay: TOX21_p53_BLA_p4_ratio: Tox21 HCT-116 p53 Agonism Beta-lactamase Assay, Ratio, Phase 4 (AID 2283601)
How it was run: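 HCT116 cells carrying an inducible beta-lactamase reporter were plated at 4000 cells/well, rested 5 h, then exposed to compounds in DMSO (217-fold dilution) for 16 h at 37C. CCF4-AM substrate was loaded 2 h at room temperature; 460/530 nm emission ratio scored gain-of-signal versus DMSO.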

[8] = TOX21_PR_BLA_Followup_Agonist_viability: Viability Assessment in the Tox21 HEK293 Progesterone Receptor (PR) Agonism Beta-lactamase Follow-Up Assay (AID 2283935);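 further: signal loss means lower viability so actives are cytotoxic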
How it was run: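 Cells were plated in medium with 2% charcoal-stripped FBS and rested 6 hr. Compounds in DMSO were then added for 16 hr at 37C, followed by the FRET substrate step and CellTiter-Glo luminescence after 30 min.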

[9] = TOX21_PR_BLA_Followup_Antagonist_viability: Viability Assessment in the Tox21 HEK293 Progesterone Receptor (PR) Antagonism Beta-lactamase Follow-Up Assay (AID 2283936);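 further: cells exposed to compound with R5020 agonist for 16 h; hits lower the luminescence signal meaning cytotoxicity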
How it was run: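 PR-UAS-bla HEK293T cells in medium with 2% charcoal-stripped FBS were treated with compounds plus R5020 for 16 hr at 37C. After the beta-lactamase read, CellTiter-Glo was added to the same wells and luminescence read after 30 min at room temperature.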

[10] = TOX21_PR_LUC_Followup_Antagonist_viability: Viability Assessment in the Tox21 HEK293 Progesterone Receptor (PR) Antagonism Luciferase Follow-Up Assay (AID 2283940)
How it was run: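 HEK293-PR-A-luc, 3,000 cells/well; 5 h at 37C/0% CO2; compound pin transfer; 16 h incubation; CellTiter-Glo ATP luminescence, signal loss = cytotoxicity.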

[11] = TOX21_PR_LUC_Followup_Agonist_viability: Viability Assessment in the Tox21 HEK293 Progesterone Receptor (PR) Agonism Luciferase Follow-Up Assay (AID 2283941);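 further: loss of signal means cytotoxicity so actives lower viability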
How it was run: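 Multiplexed viability endpoint of the PR agonist luciferase follow-up: HEK293-PR-A-luc cells treated 16 h at 37C, with viability scored as decrease in CellTiter-Glo ATP signal.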

Measured: AC50

Cellular tumor antigen p53 (Homo sapiens), sequence (P04637 whole entry, looked up): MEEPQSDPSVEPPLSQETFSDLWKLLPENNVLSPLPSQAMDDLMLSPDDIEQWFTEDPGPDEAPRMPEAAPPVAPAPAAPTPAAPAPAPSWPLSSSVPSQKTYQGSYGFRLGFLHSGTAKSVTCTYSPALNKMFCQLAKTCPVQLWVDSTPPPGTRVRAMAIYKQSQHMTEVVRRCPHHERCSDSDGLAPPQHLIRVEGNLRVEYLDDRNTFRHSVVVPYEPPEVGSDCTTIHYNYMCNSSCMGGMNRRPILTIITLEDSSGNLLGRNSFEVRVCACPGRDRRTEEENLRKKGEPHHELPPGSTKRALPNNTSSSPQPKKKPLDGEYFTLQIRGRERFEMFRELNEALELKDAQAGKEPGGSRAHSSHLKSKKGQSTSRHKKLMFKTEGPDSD

CCCCCC[C@@H](CCC)C(=O)O
not listed: [8] | [9] | [10] | [11]
inactive: all other assays above

CCOC(=O)c1cnc2c(cnn2CC)c1NN=C(C)C
not listed: [8] | [9] | [10] | [11]
inactive: all other assays above

Nc1cccc(S(=O)(=O)O)c1
not listed: [8] | [9] | [10] | [11]
inactive: all other assays above

Cc1cccc(C)c1OCC(=O)N[C@@H](Cc1ccccc1)[C@@H](O)C[C@H](Cc1ccccc1)NC(=O)[C@H](C(C)C)N1CCCNC1=O
active: [4] 37.5 µM
inactive: [1] | [2] | [3] | [5] | [6] | [7]

CC(C(=O)O)c1ccc(C(=O)c2ccccc2)s1 (stereo not drawn)
not listed: [8] | [9] | [10] | [11]
inactive: all other assays above

O=C1c2ccccc2C(=O)N1CCl
not listed: [8] | [9] | [10] | [11]
inactive: all other assays above

O=C(O)c1ccc(OCCCOc2ccc(C(=O)O)cc2)cc1
not listed: [8] | [9] | [10] | [11]
inactive: all other assays above

S=c1nccc[nH]1
not listed: [8] | [9] | [10] | [11]
inactive: all other assays above

CC(C)CN(C[C@@H](O)[C@H](Cc1ccccc1)NC(=O)O[C@H]1CO[C@H]2OCC[C@H]21)S(=O)(=O)c1ccc(N)cc1
not listed: [8] | [9] | [10] | [11]
inactive: all other assays above

CCCC[P+](C)(CCCC)CCCC
not listed: [8] | [9] | [10] | [11]
inactive: all other assays above

CC1CC(OC(=O)C(O)c2ccccc2)CC(C)(C)C1 (stereo not drawn)
not listed: [8] | [9] | [10] | [11]
inactive: all other assays above

CC(C)N1CCN(c2ccc(OC[C@H]3CO[C@](Cn4cncn4)(c4ccc(Cl)cc4Cl)O3)cc2)CC1
active: [4] 10.3 µM
inactive: [1] | [2] | [3] | [5] | [6] | [7]

C[C@]12C=CC(=O)N[C@@H]1CC[C@@H]1[C@@H]2CC[C@]2(C)[C@@H](C(=O)Nc3cc(C(F)(F)F)ccc3C(F)(F)F)CC[C@@H]12
active: [3] 7.37 µM
inactive: [1] | [2] | [4] | [5] | [6] | [7]

CC(C)OC(=O)C(C)N(C(=O)c1ccccc1)c1ccc(F)c(Cl)c1 (stereo not drawn)
not listed: [8] | [9] | [10] | [11]
inactive: all other assays above

Cc1cc(O)c(C(C)C)cc1Cl
not listed: [8] | [9] | [10] | [11]
inactive: all other assays above

COC(=O)[C@H]1[C@H]2C[C@@H]3c4[nH]c5cc(OC)ccc5c4CCN3C[C@H]2C[C@@H](OC(=O)/C=C/c2cc(OC)c(OC)c(OC)c2)[C@@H]1OC
not listed: [8] | [9] | [10] | [11]
inactive: all other assays above

CC(C)Cc1ccc(CC(=O)O)cc1
inactive: [1] | [2] | [3] | [4] | [5] | [7]

OC[C@H](Cc1cccc(O)c1)[C@H](CO)Cc1cccc(O)c1
inactive: [1] | [2] | [3] | [4] | [6]

O=c1cc[nH]c(=O)[nH]1
inactive: [1] | [2] | [3] | [4] | [6] | [7]

C=C[C@]1(C)C[C@@H](OC(=O)CSCCN(CC)CC)[C@]2(C)[C@H](C)CC[C@]3(CCC(=O)[C@H]32)[C@@H](C)[C@@H]1O
inactive: [1] | [2] | [3] | [4] | [6]

C[C@]12CCC(=O)C=C1[C@@H]1C[C@@H]1[C@H]1[C@@H]3[C@@H]4C[C@@H]4[C@@]4(CCC(=O)O4)[C@@]3(C)CC[C@@H]12
active: [2] 43.4 µM
not listed: [7]
inactive: all other assays above

CCOC(C)(C)C
inactive: [1] | [2] | [3] | [4] | [6] | [7]

CCOc1ccc(C[C@H]2NC(=O)CCSSC[C@@H](C(=O)N3CCC[C@H]3C(=O)N[C@@H](CCCN)C(=O)NCC(N)=O)NC(=O)[C@H](CC(N)=O)NC(=O)[C@H]([C@@H](C)O)NC(=O)[C@H]([C@@H](C)CC)NC2=O)cc1 ([Mpa][dY](Et)ITNCP[Orn]G-NH2; disulfide 1-6)
inactive: [1] | [2] | [3] | [4] | [6] | [7]

CCN(CC)CCNC(=O)c1ccc(NS(C)(=O)=O)cc1
inactive: [1] | [2] | [3] | [4] | [6]

O=C(c1ccccc1)c1ccc2n1CCC2C(=O)O (stereo not drawn)
inactive: [1] | [2] | [3] | [4] | [5]
active: [7] 43.6 µM

NC(N)=NC(=O)Cc1c(Cl)cccc1Cl
inactive: [1] | [2] | [3] | [4] | [5] | [7]

CCCCCCCCCCCCCCCBr
inactive: [1] | [2] | [3] | [4] | [6]
